The source of these data is PubChem BioAssay (Tox21).

Results filed as inconclusive are left out. The source made the active and inactive calls. Unless noted, calls follow the shape of the dose curve; as a rule, active = well fitted curve in the direction sought with a large enough effect in the repeat runs; inconclusive = weak or mixed curves; inactive = no such curve, though single readings can be large; an effect the other way counts as inactive or inconclusive.

The nature of assay [1]: qHTS assay to identify aromatase inhibitors - cell viability counter screen (AID 743084).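 Also: cells stimulated with testosterone during compound exposure; nearly all actives have a fitted effect of over 55% in size.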
Assay [2] can be described thus: qHTS assay to identify small molecule that activate the aryl hydrocarbon receptor (AhR) signaling pathway - cell viability counter screen (AID 743086). Also: nearly all actives have a fitted effect of over 45% in size. Also: potency is read from the fitted curve at half-maximal effect. Summed up:
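HepG2-AhR-luc (HG2L7.5c1) cells, 4000/well, were preincubated 5 h at 37C, exposed to compound in qHTS format for 24 hr at 37C, then given CellTiter-Fluor for 30 min; viability was read as fluorescence in the reporter wells.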
A general note: qHTS replaces the single test concentration by a dilution series.

In assay [3] the target is Peroxisome proliferator-activated receptor gamma (Homo sapiens) (UniProt P37231). Briefly: qHTS assay to identify small molecule agonists of the peroxisome proliferator-activated receptor gamma (PPARg) signaling pathway (AID 743094; active = well fitted activation curve with a large enough effect in the signal ratio in the repeat runs, not every such curve was filed as active; the % refers to the signal ratio). Summed up: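 Agonist activity was taken from a beta-lactamase reporter (FRET substrate, 1 h at room temperature) in HEK293H cells carrying a PPARg UAS-bla construct. Compounds in DMSO were incubated 17 h at 37C after a 5 h cell pre-incubation.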

Assay [4] has the same target. Briefly: qHTS assay to identify small molecule antagonists of the peroxisome proliferator-activated receptor gamma (PPARg) signaling pathway (AID 743191; calls by dose curve; also: nearly all actives have a fitted effect of over 30% in size; also: potency is read from the fitted curve at half-maximal effect). Summed up: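 GeneBLAzer PPARg UAS-bla HEK293H cells carrying a UAS-driven beta-lactamase reporter were plated at 3000 cells/well, preincubated 5 h at 37C, then given compound for 17 h at 37C; LiveBLAzer B/G FRET substrate was read after 1 h at room temperature.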

The nature of assay [5]: qHTS assay to identify small molecule antagonists of the peroxisome proliferator-activated receptor gamma (PPARg) signaling pathway - cell viability counter screen (AID 743194). Also: nearly all actives have a fitted effect of over 55% in size. Also: potency is read from the fitted curve at half-maximal effect. The method in brief: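 PPARg-UAS-bla HEK293H cells were plated, rested 5 h at 37 C, then treated with compounds plus rosiglitazone (50 nM final) for 17 h at 37 C; viability was then read by CellTiter-Glo luminescence after 30 min at room temperature.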

The nature of assay [6]: qHTS assay for small molecule agonists of the antioxidant response element (ARE) signaling pathway - cell viability counter screen (AID 743203; calls by dose curve; also: nearly all actives have a fitted effect of over 55% in size; also: potency is read from the fitted curve at half-maximal effect). The method in brief:
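Viability counter screen: CellTiter-Glo luminescence, read after 30 min at room temperature, in ARE-bla HepG2 wells. Compound exposure lasted 16 h at 37C/5% CO2, following a 5 h pre-incubation of the cells after plating.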

Assay [7] can be described thus: qHTS assay for small molecule activators of the heat shock response signaling pathway - cell viability counter screen (AID 743209). Also: nearly all actives have a fitted effect of over 50% in size. The method in brief: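 Cytotoxicity counter screen run in the same wells as the heat-shock bla reporter assay: HeLa HSE-bla cells, 5 h compound exposure at 37 C, viability read by CellTiter-Glo luminescence.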
Assay [8] in a line: qHTS assay for small molecule activators of the heat shock response signaling pathway (AID 743210; active = well fitted activation curve with a large enough effect in the signal ratio in the repeat runs, with a control signal flat, not every such curve was filed as active; the % refers to the signal ratio; also: series mostly up to about 63 µM). Summed up: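 Heat shock element–beta-lactamase HeLa reporter cells; qHTS with compounds for 5 h at 37 C; detection by FRET substrate fluorescence after 2.5 h at RT.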
The nature of assay [9]: qHTS assay to identify small molecule agonists of the peroxisome proliferator-activated receptor delta (PPARd) signaling pathway - cell viability counter screen (AID 743211). Also: nearly all actives have a fitted effect of over 55% in size. Also: potency is read from the fitted curve at half-maximal effect. Summed up:
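Multiplexed format: after the 2 h room-temperature LiveBLAzer B/G FRET step, CellTiter-Glo was added to the same wells. Luminescence after 30 min gave cell viability; compound exposure was 17 h at 37C.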

In assay [10] the target is Peroxisome proliferator-activated receptor delta (Homo sapiens) (UniProt Q03181). Briefly: qHTS assay to identify small molecule agonists of the peroxisome proliferator-activated receptor delta (PPARd) signaling pathway (AID 743212; calls by dose curve). The method in brief: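 Beta-lactamase reporter read by fluorescence (LiveBLAzer B/G FRET, 2 h, room temperature). Test agents, in DMSO, incubated at 37 C with PPARd-bla HEK293H cells.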

Assay [11] can be described thus: qHTS assay to identify small molecule antagonists of the peroxisome proliferator-activated receptor delta (PPARd) signaling pathway - cell viability counter screen (AID 743213). Also: nearly all actives have a fitted effect of over 50% in size. Also: potency is read from the fitted curve at half-maximal effect. The method in brief: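 Viability counter-screen, qHTS format: PPARd-bla HEK293H, L165041 300 nM final, 17 h compound exposure at 37 C, CellTiter-Glo luminescence after 30 min RT.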
Assay [12] has as its target Peroxisome proliferator-activated receptor delta (Homo sapiens) (UniProt Q03181). Kind of assay: qHTS assay to identify small molecule antagonists of the peroxisome proliferator-activated receptor delta (PPARd) signaling pathway (AID 743215; active = well fitted inhibition curve with a large enough effect in the signal ratio in the repeat runs, not every such curve was filed as active; the % refers to the signal ratio;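 also: cells stimulated with agonist L165041 at 300 nM final during compound exposure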; also: potency is read from the fitted curve at half-maximal effect). The method in brief: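 Agonist L165041 (300 nM final) added with compound to PPARd-bla HEK293H UAS-bla reporter cells; 17 h incubation at 37 C. Read-out: LiveBLAzer FRET substrate, 2 h at room temperature, fluorescence intensity.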

Assay [13] deals with Bile acid receptor (Homo sapiens) (UniProt Q96RI1). Kind of assay: qHTS assay to identify small molecule antagonists of the farnesoid-X-receptor (FXR) signaling pathway (AID 743217; active = well fitted inhibition curve with a large enough effect in the signal ratio in the repeat runs, not every such curve was filed as active; the % refers to the signal ratio). Summed up:
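Antagonist mode: chenodeoxycholic acid at 50 uM final stimulates a UAS-driven beta-lactamase reporter in HEK 293T FXR-bla cells during 16 h, 37C compound exposure. Read-out is FRET substrate fluorescence after 2 h at room temperature.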

Assay [14] in a line: qHTS assay to identify small molecule agonists of the farnesoid-X-receptor (FXR) signaling pathway - cell viability counter screen (AID 743218). Also: nearly all actives have a fitted effect of over 45% in size. Also: potency is read from the fitted curve at half-maximal effect. Summed up:
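Viability counter screen in the same wells: CellTiter-Glo luminescence, 30 min room-temperature incubation, measured after the beta-lactamase read. Cells were GeneBLAzer FXR-UAS-bla HEK 293T, compound-treated 16 h at 37C.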

Assay [15] deals with Bile acid receptor (Homo sapiens) (UniProt Q96RI1). Kind of assay: qHTS assay to identify small molecule agonists of the farnesoid-X-receptor (FXR) signaling pathway (AID 743220; active = well fitted activation curve with a large enough effect in the signal ratio in the repeat runs, not every such curve was filed as active; the % refers to the signal ratio). The method in brief:
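FXR-UAS-bla HEK 293T cells carrying a UAS-driven beta-lactamase reporter were plated for 5 h at 37C/5% CO2, then exposed to DMSO-dissolved Tox21 10K compounds for 16 h at 37C. A LiveBLAzer B/G FRET substrate was loaded for 2 h at room temperature before fluorescence reading.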

The target in assay [16] is Aryl hydrocarbon receptor (Homo sapiens) (UniProt P35869). Briefly: qHTS assay to identify small molecule that activate the aryl hydrocarbon receptor (AhR) signaling pathway (AID 743085). Also: nearly all actives have a fitted effect of over 15% in size. Also: potency is read from the fitted curve at half-maximal effect.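 As to activation: HG2L7.5c1 human HepG2 liver cells with stably integrated DRE-driven firefly reporter; series mostly up to about 70 µM.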 The method in brief: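 Reporter assay in engineered HepG2 line HG2L7.5c1, whose plasmid carries twenty dioxin responsive elements upstream of firefly luciferase. Treatment lasted 24 h at 37C; ONE-Glo luminescence gauged induction.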

Assay [17] can be described thus: qHTS assay to identify small molecule antagonists of the farnesoid-X-receptor (FXR) signaling pathway - cell viability counter screen (AID 743221; active = well fitted cell-killing curve with a large enough effect in the repeat runs, not every such curve was filed as active; also: nearly all actives have a fitted effect of over 50% in size; also: potency is read from the fitted curve at half-maximal effect). The method in brief: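 CellTiter-Glo, 30 min RT, luminescence; same wells as the LiveBLAzer FRET read. Cells: FXR-UAS-bla HEK 293T. Treatment: compound with chenodeoxycholic acid 50 uM final, 16 h at 37 C.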
The nature of assay [18]: qHTS assay for small molecule agonists of the antioxidant response element (ARE) signaling pathway (AID 743202; active = well fitted activation curve with a large enough effect in the signal ratio in the repeat runs, not every such curve was filed as active; the % refers to the signal ratio). Summed up: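 Following a 16 h, 37 C exposure of reporter HepG2 cells (ARE-driven beta-lactamase, 2,000 cells/well) to compounds, FRET substrate was applied for 2 h at room temperature and fluorescence intensity recorded.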
The target in assay [19] is Vitamin D3 receptor (Homo sapiens) (UniProt P11473). Kind of assay: qHTS assay to identify small molecule agonists of the vitamin D receptor (VDR) signaling pathway (AID 743222; calls by dose curve). The method in brief:
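Agonist mode, beta-lactamase reporter: fluorescence from LiveBLAzer B/G FRET substrate (2 h, room temperature) read after 16 h compound treatment at 37 C of VDR-bla cells, which were pre-incubated 4 h after seeding.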

Assay [20] shares this target. Briefly: qHTS assay to identify small molecule antagonists of the vitamin D receptor (VDR) signaling pathway (AID 743223; active = well fitted inhibition curve with a large enough effect in the signal ratio in the repeat runs, not every such curve was filed as active; the % refers to the signal ratio; also: potency is read from the fitted curve at half-maximal effect). Summed up: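 After VDR-bla cells are plated and left 4 h at 37C, DMSO-dissolved compounds and 3 nM (final) calcitriol agonist are added. Incubation continues 16 h at 37C; FRET beta-lactamase substrate then develops 2 h at room temperature.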

Vitamin D3 receptor (Homo sapiens), sequence (P11473 whole entry, looked up): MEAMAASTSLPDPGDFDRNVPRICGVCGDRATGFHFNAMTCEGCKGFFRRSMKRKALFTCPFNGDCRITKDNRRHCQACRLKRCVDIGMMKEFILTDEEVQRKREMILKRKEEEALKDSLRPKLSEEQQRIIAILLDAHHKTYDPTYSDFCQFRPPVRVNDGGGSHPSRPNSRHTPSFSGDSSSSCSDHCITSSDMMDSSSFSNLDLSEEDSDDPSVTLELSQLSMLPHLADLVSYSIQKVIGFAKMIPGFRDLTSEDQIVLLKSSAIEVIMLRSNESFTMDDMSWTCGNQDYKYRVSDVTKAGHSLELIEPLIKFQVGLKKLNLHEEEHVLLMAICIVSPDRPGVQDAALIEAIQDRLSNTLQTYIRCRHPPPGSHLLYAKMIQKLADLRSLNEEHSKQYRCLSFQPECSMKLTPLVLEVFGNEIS
Peroxisome proliferator-activated receptor gamma (Homo sapiens), sequence (P37231 whole entry, looked up): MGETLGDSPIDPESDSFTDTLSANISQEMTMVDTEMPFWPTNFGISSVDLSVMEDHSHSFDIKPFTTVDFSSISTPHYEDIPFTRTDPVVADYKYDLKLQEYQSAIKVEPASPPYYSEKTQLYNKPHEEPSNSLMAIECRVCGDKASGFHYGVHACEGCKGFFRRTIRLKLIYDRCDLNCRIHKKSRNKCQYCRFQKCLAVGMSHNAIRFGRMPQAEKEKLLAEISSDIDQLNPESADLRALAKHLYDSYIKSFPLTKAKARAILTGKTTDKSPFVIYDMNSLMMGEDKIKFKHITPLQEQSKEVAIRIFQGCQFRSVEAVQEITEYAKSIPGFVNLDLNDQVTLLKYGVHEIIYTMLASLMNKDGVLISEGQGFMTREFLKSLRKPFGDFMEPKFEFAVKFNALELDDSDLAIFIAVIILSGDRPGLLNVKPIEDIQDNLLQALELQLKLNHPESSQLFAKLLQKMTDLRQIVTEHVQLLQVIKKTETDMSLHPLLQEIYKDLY
Peroxisome proliferator-activated receptor delta (Homo sapiens), sequence (Q03181 whole entry, looked up): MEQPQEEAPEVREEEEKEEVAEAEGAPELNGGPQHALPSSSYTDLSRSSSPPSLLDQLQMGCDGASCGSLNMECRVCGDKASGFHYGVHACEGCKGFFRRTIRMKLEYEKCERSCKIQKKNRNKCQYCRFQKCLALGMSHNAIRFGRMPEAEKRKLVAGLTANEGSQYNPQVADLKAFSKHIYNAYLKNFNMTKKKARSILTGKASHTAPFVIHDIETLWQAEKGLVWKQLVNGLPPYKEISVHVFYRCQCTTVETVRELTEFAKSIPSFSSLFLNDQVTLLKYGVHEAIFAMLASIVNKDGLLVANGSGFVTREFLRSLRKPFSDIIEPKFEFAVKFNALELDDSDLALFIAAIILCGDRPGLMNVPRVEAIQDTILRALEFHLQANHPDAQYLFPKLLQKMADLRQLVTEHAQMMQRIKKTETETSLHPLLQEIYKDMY
Bile acid receptor (Homo sapiens), sequence (Q96RI1 whole entry, looked up): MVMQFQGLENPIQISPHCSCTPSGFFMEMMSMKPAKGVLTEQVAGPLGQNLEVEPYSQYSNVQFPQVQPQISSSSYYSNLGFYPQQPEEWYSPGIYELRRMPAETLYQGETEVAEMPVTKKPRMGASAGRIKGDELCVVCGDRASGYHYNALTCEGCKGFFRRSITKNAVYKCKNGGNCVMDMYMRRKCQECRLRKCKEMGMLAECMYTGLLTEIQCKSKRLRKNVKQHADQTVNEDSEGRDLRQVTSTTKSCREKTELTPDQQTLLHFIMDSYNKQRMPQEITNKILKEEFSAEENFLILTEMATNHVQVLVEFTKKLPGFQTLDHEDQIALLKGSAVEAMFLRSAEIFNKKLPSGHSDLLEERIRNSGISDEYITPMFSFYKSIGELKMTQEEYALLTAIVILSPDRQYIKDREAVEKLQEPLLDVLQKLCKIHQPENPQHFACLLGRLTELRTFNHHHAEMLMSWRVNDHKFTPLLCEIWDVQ
Aryl hydrocarbon receptor (Homo sapiens), sequence (P35869 whole entry, looked up): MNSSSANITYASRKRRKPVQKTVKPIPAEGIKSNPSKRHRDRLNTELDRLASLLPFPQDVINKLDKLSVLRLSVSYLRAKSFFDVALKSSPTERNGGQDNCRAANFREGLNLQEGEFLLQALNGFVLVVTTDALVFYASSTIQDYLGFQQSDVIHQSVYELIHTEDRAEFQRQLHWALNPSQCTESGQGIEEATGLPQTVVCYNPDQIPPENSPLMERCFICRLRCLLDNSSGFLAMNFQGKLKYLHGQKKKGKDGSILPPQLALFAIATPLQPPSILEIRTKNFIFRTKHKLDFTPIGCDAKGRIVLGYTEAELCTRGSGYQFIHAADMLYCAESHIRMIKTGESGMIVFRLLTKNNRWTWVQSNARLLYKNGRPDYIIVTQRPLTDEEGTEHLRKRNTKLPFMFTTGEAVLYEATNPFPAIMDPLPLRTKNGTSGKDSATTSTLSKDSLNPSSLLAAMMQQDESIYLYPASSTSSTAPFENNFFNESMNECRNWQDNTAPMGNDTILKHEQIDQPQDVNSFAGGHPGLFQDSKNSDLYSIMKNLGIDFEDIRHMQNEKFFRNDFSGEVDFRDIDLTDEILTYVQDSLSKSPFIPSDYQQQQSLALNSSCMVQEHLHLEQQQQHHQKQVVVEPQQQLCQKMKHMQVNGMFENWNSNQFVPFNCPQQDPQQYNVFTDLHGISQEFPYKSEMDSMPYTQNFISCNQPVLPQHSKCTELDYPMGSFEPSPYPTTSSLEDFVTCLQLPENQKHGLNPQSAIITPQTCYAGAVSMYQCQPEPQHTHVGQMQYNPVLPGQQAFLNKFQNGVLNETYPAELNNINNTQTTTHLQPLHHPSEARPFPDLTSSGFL

Turning to `CC(CCC(=O)O)C(=O)O` (stereo not given), the Potency result in assay [1], in assay [2], in assay [3], in assay [4], in [5] and in assay [6] was “inactive” throughout. For the same compound, the Potency result in assay [7], in assay [8], in [9], in assay [10], in assay [11] and in assay [12] was “inactive” each time. For the same compound, the Potency entry in assay [13], in [14] and in assay [15] was “inactive” in each case.

With `C[C@@H]1CN(CCCn2c3ccccc3c3ccccc32)C[C@H](C)N1`, the Potency entry in [1], in assay [7] and in [8] was “inactive” in each case. Further, the Potency in assay [16] is 26.6 µM (active); in assay [5], 23.7 µM (active); in assay [6], 26.6 µM (active); in assay [9], 10.6 µM (active); in assay [11], 9.44 µM (active); in [12] it was 29.8 µM (active). In addition, the Potency in assay [14] was 15 µM (active); in assay [17], 29.8 µM (active).

Turning to `CC(=O)Nc1ccc(C)cc1C`, the Potency entry in [1], in assay [2], in assay [3], in [4], in assay [5] and in assay [18] was “inactive” throughout. Also, the Potency result in assay [6], in assay [7], in assay [8], in assay [9], in assay [10] and in assay [11] was “inactive” each time. The Potency result in assay [12], in [13], in assay [14], in assay [15], in [17] and in assay [19] was “inactive” in each case. In addition, the Potency entry in assay [20] is “inactive”.

For `COc1cc(Nc2c(C#N)cnc3cc(OCCCN4CCN(C)CC4)c(OC)cc23)c(Cl)cc1Cl`, the Potency result in [16], in [7] and in assay [19] was “inactive” each time. Besides, the Potency in assay [2] was 13.3 µM (active); in [5], 21.1 µM (active); in [6] it was 18.8 µM (active); in [9] it was 26.6 µM (active); in assay [14], 13.3 µM (active); in [17], 26.6 µM (active).

Turning to `CCCCC(CC)COP(=O)(O)O` (stereo not given), the Potency entry in assay [1], in [2], in [5], in assay [6], in assay [7] and in assay [8] was “inactive” in each case. The Potency result in [9], in assay [11], in [15] and in assay [19] was “inactive” in each case.

On to `Oc1c(I)cc(I)c2cccnc12`, for which the Potency result in [1], in assay [2], in [6], in assay [7], in assay [8] and in assay [9] was “inactive” each time. Moreover, the Potency result in assay [10], in [11] and in assay [13] was “inactive” each time. Also, the Potency in assay [4] is 18.8 µM (active); in assay [20], 21.3 µM (active).

`CC1(CN2CCC(n3c(=O)[nH]c4ccccc43)CC2)OCc2ccccc2-n2cccc21` (stereo not given): the Potency result in assay [1], in assay [2], in assay [7], in assay [8], in [17] and in [20] was “inactive” in each case. Moreover, the Potency in assay [6] and in [9] was 33.5 µM (active) each time.

Take `O=c1c(O)c(-c2ccc(O)cc2)oc2cc(O)cc(O)c12`: the Potency entry in [1], in assay [2], in assay [5], in assay [18], in [6] and in assay [7] was “inactive” in each case. Also, the Potency entry in [8], in assay [9], in [11], in assay [15] and in assay [17] was “inactive” throughout.

For the compound `Cc1ccccc1S`, the Potency result in [1], in assay [2], in assay [4], in assay [5], in assay [6] and in [9] was “inactive” in each case. In addition, the Potency result in [10], in assay [11], in assay [12], in assay [13], in [14] and in [15] was “inactive” throughout. In addition, the Potency entry in assay [17] and in assay [20] was “inactive” each time.

As to `N#CCCN(CCO)CCO`, the Potency result in assay [1], in assay [2], in assay [5], in assay [6], in [7] and in [8] was “inactive” each time. For the same compound, the Potency result in assay [10], in assay [11], in [13], in assay [14], in assay [15] and in assay [20] was “inactive” each time.
